This is an account of results in PubChem BioAssay (NCATS).

A short description of assay [1]: P-glycoprotein substrates identified in KB-3-1 adenocarcinoma cell line, qHTS therapeutic library screen (AID 1346986). Further: nearly all actives have a fitted effect of over 60% in size. Conditions: KB-3-1 parental cells viability, CellTiter-Glo, 72 h; series mostly up to 44.5 µM. The essentials:
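Viability read by CellTiter-Glo after 72 h compound exposure in dose-response of KB-3-1 and KB-8-5-11 (P-gp-high) cells. Hits needed AC50 < 10 uM, >50% maximum response and curve class -1.1 to -2.4. Cherry-picks retested ± tariquidar, including pcDNA/MDR-19 HEK-293 pair.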

A short description of assay [2]: P-glycoprotein substrates identified in KB-8-5-11 adenocarcinoma cell line, qHTS therapeutic library screen (AID 1346987). Further: nearly all actives have a fitted effect of over 65% in size. On activity change, negative = cytotoxicity: on the % scale 0 is the no-effect control and ±100 the full control effect. Conditions: KB-8-5-11 (P-gp overexpressing) viability, CellTiter-Glo, 72 h; series mostly up to 44.5 µM. The essentials: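 Compounds are pinned in dose-response onto KB-8-5-11 cells (500 cells/well, colchicine-free medium) and left 72 h at 37 degree C. CellTiter-Glo luminescence then yields AC50 values.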
A general note: qHTS replaces the single test concentration by a dilution series.

In assay [3] the test system is Zika virus NS2B-NS3 protease (unlinked complex). The assay is described as follows: Primary screen GU Rhodamine qHTS for Zika virus inhibitors: Unlinked NS2B-NS3 protease assay (AID 1347159). Further: nearly all actives have a fitted effect of over 60% in size. Further: potency means the concentration at half of the fitted maximal effect. On activity change, negative = inhibition: on the % scale 0 is the no-effect control and ±100 the full control effect. Conditions: Recombinant ZIKV NS2B-NS3 protease, Rhodamine110 substrate fluorescence; series mostly up to 107 µM. The essentials:
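Unlinked NS2B/NS3, 25 nM; Rhod110 peptide, 1.5 microM; compounds, up to 114 microM. Reaction run 15 min at RT in 10 mM Tris-HCl pH 8.0, 0.01% Tween 20; kinetic fluorescence change fitted with a 4-parameter Hill model.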

Assay [4] concerns Zika virus NS2B-NS3 protease (linked construct). In words: Primary screen NINDS Rhodamine qHTS for Zika virus inhibitors (AID 1347160). Further: nearly all actives have a fitted effect of over 55% in size. Further: potency means the concentration at half of the fitted maximal effect. On activity change, negative = inhibition: on the % scale 0 is the no-effect control and ±100 the full control effect. The note with it: purified NS2B-NS3 protease, Rhodamine110 substrate fluorescence; series mostly up to 33.1 µM. In outline: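 Single-chain NS2B-NS3 protease, 25 nM, pH 8.0; compounds preincubated 15 min. Activity: Rhodamine110 release from 1.5 microM substrate over 15 min, room temperature, data fitted to 4-parameter Hill.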

Records with an inconclusive call do not appear. A number with no mark means an inactive call. The source made the active and inactive calls. The call rests on the fitted dose curve; in most records, active means well fitted curve in the direction sought with a large enough effect; inconclusive means small, poorly fitted or top-dose-only effect, or another doubt; inactive means no such curve, though single readings can be large; an effect the other way counts as inactive or inconclusive.

On to `O=C(NCCN1CCCC1)c1cc(-c2ccc(CN3CCOCC3)cc2)nc2ccc(F)cc12`, for which the Potency entry in assay [1], in assay [2], in assay [3] and in assay [4] was “inactive” throughout.

On to `Cc1cccc(-c2nn3c(c2-c2ccnc4ccc(C(N)=O)cc24)CCC3)n1`, for which the Potency entry in assay [1], in assay [2], in assay [3] and in assay [4] was “inactive” in each case.

As for `C=C[C@H]1[C@H](O[C@@H]2O[C@H](CO)[C@@H](O)[C@H](O)[C@H]2O)OC=C(C(=O)OC)[C@H]1CC=O`, the Potency result in assay [1], in assay [2], in assay [3] and in assay [4] was “inactive” in each case.

Take `CC1(C)C2CCC1(C)C(OC(=O)C(O)(CC(=O)O)CC(=O)O)C2` (stereo not given): the Potency entry in assay [1], in assay [2], in assay [3] and in assay [4] was “inactive” each time.

Turning to `CC1OC(OC2CCC3(C)C(CCC4(C)C3C=CC35OCC6(CCC(C)(C)CC63)CCC45C)C2(C)CO)C(OC2OC(CO)C(O)C(O)C2O)C(O)C1OC1OC(CO)C(O)C(O)C1O` (stereo not given), the outcome in assay [1] was “inactive [at 9.29 µM]”. For the same compound, in assay [2], the activity change, negative = cytotoxicity is 2.86% [at 9.29 µM]. Moreover, the Potency entry in assay [3] and in assay [4] was “inactive” throughout.

Turning to `COC1OC(=O)C2=C1C1(C)CCCC(C)(C)C1CC2O` (stereo not given), the Potency result in assay [1], in assay [2], in assay [3] and in assay [4] was “inactive” in each case.

For the compound `O=C(c1c2ccccc2cc2ccccc12)N1CCC(N2CCC[C@@H](C(=O)N3CCOCC3)C2)CC1`, the Potency result in assay [1], in assay [2], in assay [3] and in assay [4] was “inactive” throughout.

On to `CC1(C(=O)O)CC[C@]2(C(=O)OC3OC(CO)C(O)C(O)C3O)CC[C@]3(C)C(=CCC4[C@@]5(C)CC[C@H](OC6OCC(O)C(O)C6OC6OC(CO)C(O)C(O)C6O)C(C)(C)C5CC[C@]43C)C2C1` (stereo not given in full), for which the outcome in assay [1] and in assay [2] was “inactive [at 9.29 µM]” in each case. Also, the Potency entry in assay [3] and in assay [4] was “inactive” throughout.

With `CCC(=O)OCC(=O)[C@@]1(OC(=O)CC)[C@@H](C)C[C@H]2[C@@H]3CCC4=CC(=O)C=C[C@]4(C)[C@@]3(F)[C@@H](O)C[C@@]21C`, the Potency entry in assay [1], in assay [2], in assay [3] and in assay [4] was “inactive” in each case.

As for `COC(=O)c1ccc(OC)cc1O[C@@H]1O[C@H](CO[C@@H]2OC[C@@H](O)[C@H](O)[C@H]2O)[C@@H](O)[C@H](O)[C@H]1O`, the Potency entry in assay [1], in assay [2], in assay [3] and in assay [4] was “inactive” each time.

With `C[C@@H]1CC2OC(=O)C3=C2C(CCC3O)[C@@]12C[C@@H](c1ccoc1)OC2=O` (stereo not given in full), the Potency result in assay [1], in assay [2], in assay [3] and in assay [4] was “inactive” in each case.

For the compound `CC1=C[C@H](O)[C@H]2C(C)(C)CCC[C@]2(C)[C@@]1(O)CO`, the Potency result in assay [1], in assay [2], in assay [3] and in assay [4] was “inactive” in each case.

As for `COc1ccc(-n2[nH]c3c(cnc4ccccc43)c2=O)cc1`, the Potency result in assay [1], in assay [2], in assay [3] and in assay [4] was “inactive” in each case.

Consider `O=C(O)/C=C/c1ccc2occc2c1O[C@@H]1O[C@H](CO)[C@@H](O)[C@H](O)[C@H]1O`, for which the Potency entry in assay [1], in assay [2], in assay [3] and in assay [4] was “inactive” throughout.

With `COc1cc(O)cc2c1C(=O)OC(C)CCCCCCC2` (stereo not given), the Potency entry in assay [1] and in assay [2] was “inactive” each time. Also, the Potency in assay [3] was 20 µM (active); in assay [4], 14.1 µM (active).

In the case of `CCOC(=O)CSc1nc2c(sc3ccccc32)c(=O)n1CCCN1CCCC1`, the Potency entry in assay [1], in assay [2], in assay [3] and in assay [4] was “inactive” each time.

As for `Cc1ccc(-c2c(-c3nn(C)c4ncnc(N5CCC(N6CCCCC6)C5)c34)cnn2C)cc1` (stereo not given), the Potency entry in assay [1], in assay [2], in assay [3] and in assay [4] was “inactive” throughout.

Consider `CC1=C2CC(C)(C)CC2C(O)C2=C(C1)C(=O)OC2O` (stereo not given), for which the Potency result in assay [1], in assay [2], in assay [3] and in assay [4] was “inactive” throughout.

Consider `COc1cc(/C=C/C(=O)OCC2OC(OC3(CO)OC(CO)C(O)C3O)C(O)C(O)C2O)ccc1O` (stereo not given), for which the Potency entry in assay [1], in assay [2], in assay [3] and in assay [4] was “inactive” in each case.

`COC(=O)C1=COC(O[C@@H]2O[C@H](CO)[C@@H](O)[C@H](O)[C@H]2O)[C@@H]2[C@@](C)(O)[C@@H](OC(=O)/C=C/c3ccccc3)C[C@]12O` (stereo not given in full): the Potency entry in assay [1], in assay [2], in assay [3] and in assay [4] was “inactive” in each case.

As to `C[C@@H]1O[C@@H](O[C@H]2[C@H](O)[C@@H](O)[C@H](OC[C@H]3O[C@@H](OC(=O)[C@]45CCC(C)(C)C[C@H]4C4=CCC6[C@@]7(C)C[C@@H](O)[C@H](O)[C@@](C)(CO)C7[C@H](O)C[C@@]6(C)[C@]4(C)CC5)[C@H](O)[C@@H](O)[C@@H]3O)O[C@@H]2CO)[C@H](O)[C@H](O)[C@H]1O` (stereo not given in full), the outcome in assay [1] and in assay [2] was “inactive [at 9.29 µM]” throughout. The Potency entry in assay [3] and in assay [4] was “inactive” in each case.

`CC(O)C1NC(=O)C2CCCN2C1=O` (stereo not given): the Potency result in assay [1], in assay [2], in assay [3] and in assay [4] was “inactive” each time.

Take `CC(C)=CC1C[C@](C)(O)[C@@H]2[C@H]3CCC4[C@@]5(C)CC[C@H](O[C@@H]6OC[C@H](O)[C@H](O[C@@H]7O[C@H](CO[C@@H]8O[C@H](CO)[C@@H](O)[C@H](O)[C@H]8O)[C@@H](O)[C@H](O)[C@H]7O)[C@H]6O[C@@H]6O[C@@H](C)[C@H](O)[C@@H](O)[C@H]6O)C(C)(C)[C@@H]5CC[C@@]4(C)[C@@]34CO[C@@]2(C4)O1` (stereo not given in full): the outcome in assay [1] is “inactive [at 9.29 µM]”. Also, in assay [2], the activity change, negative = cytotoxicity is 9.35% [at 9.29 µM]. Besides, the Potency result in assay [3] and in assay [4] was “inactive” throughout.

As to `CC1(C)OC(=O)C=C[C@@]2(C)C1CC(=O)[C@]1(C)C2CC[C@@]2(C)[C@H](c3ccoc3)OC(=O)[C@H]3O[C@]321` (stereo not given in full), the Potency result in assay [1], in assay [2], in assay [3] and in assay [4] was “inactive” throughout.

`C[C@@H]1O[C@@H](O[C@@H]2[C@@H](O)[C@H](O[C@@H]3[C@@H](O)[C@@H](O)[C@H](O[C@H]4[C@H](OC(=O)[C@]56CCC(C)(C)C[C@H]5C5=CCC7[C@@]8(C)C[C@H](O)[C@H](O[C@@H]9O[C@H](C(=O)O)[C@@H](O)[C@H](O)[C@H]9O)[C@@](C)(CO)C8[C@H](O)C[C@@]7(C)[C@]5(C)C[C@H]6O)O[C@@H](CO)[C@@H]4O)O[C@H]3C)OC[C@H]2O)[C@H](O)[C@H](O)[C@H]1O` (stereo not given in full): the outcome in assay [1] is “inactive [at 9.29 µM]”. In addition, in assay [2], the activity change, negative = cytotoxicity was 8.82% [at 9.29 µM]. Besides, in assay [3], the activity change, negative = inhibition was 24.9% [at 19.1 µM]. Moreover, the Potency entry in assay [4] is “inactive”.
